High-throughput results (PubChem)
ALR inh: inhibitors of human ALR sulfhydryl oxidase, primary screen, biochemical, H2O2 detection, HRP-luminol luminescence, single point; AID 485317, 2010; FAD-linked sulfhydryl oxidase ALR (Homo sapiens), P55789; 3.8% of 290,000 active; inhibition, % (no concentration beside the values); purified ALR, DTT oxidation;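 active = mean replicate inhibition above about 79%, with every replicate also reaching it, limit read from the data; inconclusive = only one of the two criteria met; inactive = mean below limit and not every replicate reaching it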
Target sequence (P55789 whole entry, looked up): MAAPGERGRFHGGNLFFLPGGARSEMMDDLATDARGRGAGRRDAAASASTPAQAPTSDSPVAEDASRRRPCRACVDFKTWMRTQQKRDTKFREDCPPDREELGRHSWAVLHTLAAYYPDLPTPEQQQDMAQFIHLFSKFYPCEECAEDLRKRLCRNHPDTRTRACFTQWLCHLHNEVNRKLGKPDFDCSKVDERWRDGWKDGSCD
SUMO Mot1 rescue: yeast Mot1-301 growth rescue at high temperature, primary screen, SUMOylation pathway inhibitor project, S. cerevisiae, ATP luminescence, 38.5C; S. cerevisiae Mot1-301 growth rescue; percent above DMSO median, 100 means doubled; growth rescue, % at 18.8 µM; 1% of 320,000 active;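 active = every valid replicate shows activation above 250% relative to neutral control wells; inactive = the rest, any valid replicate at or below 250%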;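 also: OY570 slx delta 5 strain wells were the positive control but not used for scaling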
HIF act: HIF pathway transcriptional activators, primary screen, cell-based, U2OS HRE-luciferase, luminescence; activation, % at 7.5 µM (by protocol); U2OS HRE-luciferase reporter; normalized: DMSO 0%, desferrioxamine 100%; 0.32% of 300,000 active;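 active = mean activation of at least 10% of the iron chelator positive control signal, with at least half of replicates also reaching 10%; inconclusive = mean and replicate majority disagree about reaching 10%; inactive = mean and most replicates under 10%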
AI-2 QS mod: Vibrio harveyi AI-2 quorum sensing modulators, primary screen, JMH597 strain, luminescence/OD600 ratio; Vibrio harveyi JMH597 AI-2 luminescence/OD600 ratio, 9 h; stronger effect = lower value; strain lacks LuxN and CqsS sensors; 0 = neutral-control median; activity change, % at 7.5 µM; 0.4% of 300,000 active; AID 2094, 2009; in the data active = activity change below about -75%, passing the limit was not always enough; inconclusive = no clear call, values can overlap the other calls;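 also: luminescence divided by OD600 gain over 9 h not by final OD600 alone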
* marks the source's active call; other numbers are inactive results; ? = inconclusive; . = not tested or not shown. Most compounds without a hit are left out; they make up all but 4.8% or so of the library.

SMILES	ALR inh	SUMO Mot1 rescue	HIF act	AI-2 QS mod
COc1cc(OC)cc(-c2oc(=O)c3cc(OC)c(OC)cc3c2/C=C/c2ccc(F)cc2)c1	-2	-17	.	.
COc1cccc2sc(Nc3nnc(-c4ccccc4Cl)o3)nc12	86*	-6	0	27
CC(Cl)C(=O)NC(=O)NC12CC3CC(CC(C3)C1)C2 (stereo unspecified)	-9	-13	-1	41
COc1ccccc1C(C)NCC(=O)NC(=O)NCc1ccco1 (stereo unspecified)	6	42	0	15
CCOc1ccccc1N(CC(=O)NC(C)(C)C)C(=O)CCC(=O)Nc1nccs1	-1	-11	0	-1
COc1cccc(NC(=O)NNC(=O)CCc2ccc(O)c(O)c2)c1	99*	-4	-1	1
O=C(Nc1ccc2c(c1)CCC2)c1ccccc1	93*	-11	1	13
C=CC[C@@H](CC(=O)NCCO)C(=O)N[C@@H](COC(=O)[C@@H](CC=C)CC(=O)OC(C)(C)C)Cc1c[nH]c2ccccc12	-3	-2	.	.
COc1ccc(CCN(C)C(=O)CN2C(=O)NC3(CCCCC3C)C2=O)cc1OC (stereo unspecified)	2	-6	0	4
CCOc1cc(/C=N/Nc2ncc(C)c(=O)[nH]2)ccc1O	100*	267	-30	13
Cc1nnc(N2C(=O)C(O)=C(C(=O)c3ccco3)C2c2ccc(C(C)C)cc2)s1 (stereo unspecified)	97*	-1	4	73
COc1ccc(-c2nnc3n2CCCCC3)cc1OC	.	2	0	11
Nc1cc(=O)[nH]c(SCC(=O)Nc2cccc(Cl)c2)n1	21	6	1	4
COc1cc(C(=O)N[C@@H](Cc2c[nH]c3ccccc23)C(=O)O)cc(OC)c1OC	.	-12	1	0
O=C(COC(=O)c1n[nH]c2ccccc12)c1cccc(Br)c1	-7	16	-1	-92*
Nc1cc(N2CCCC2)c(Cl)cc1[N+](=O)[O-]	.	307*	0	-3
COC(=O)c1ccc(/C=C2\N=C(SC)SC2=O)cc1	99*	-9	0	4
Cc1[nH]c2ccccc2c1CCNS(=O)(=O)c1ccc(S(N)(=O)=O)cc1	90*	-23	0	9
CCOC(=O)/C(=C\C=C1/Sc2ccccc2N1CC)C(C)=O	66	-2	0	5
Cc1c(C)n2c(SCC(=O)NCc3ccc4c(c3)OCO4)nnc2[nH]c1=O	2	-6	-28	31
O=C(NCc1cccnc1)c1ccc(COc2ccccc2Br)cc1	-1	28	0	8
CN(CC(=O)Nc1ccccc1C(=O)Nc1ccccc1)C1CCCCC1	-7	-11	.	.
Cc1ccc(C)c(C(=O)COC(=O)c2n[nH]c3ccccc23)c1	1	-7	.	.
O=C(c1ccc(NC(=O)C(c2ccccc2)c2ccccc2)cc1)c1ccc(C(=O)O)c(C(=O)O)c1	94*	-3	-1	2
O=S(=O)(Nc1ccc(N2CCCCC2)cc1)c1ccc(F)c(F)c1	99*	0	0	-12
SMILES	ALR inh	SUMO Mot1 rescue	HIF act	AI-2 QS mod
COc1ccccc1NNC(=O)C(O)(c1ccccc1)c1ccccc1	.	9	0	10
O=C1NCCCc2c1oc1ccc(O)cc21	99*	-8	0	26
CCOc1ccc(C(=O)CCC(=O)N(CC)CC(=O)NCc2cccs2)cc1	10	20	0	39
CC1CCCCC1NC(=O)COC(=O)COc1ccccc1F (stereo unspecified)	.	10	.	.
CCN(C(=O)c1cccnc1SC)C12CC3CC(CC(C3)C1)C2	1	8	0	32
COc1ccc(-c2nc(CSCC(=O)NCc3ccco3)c(C)o2)cc1	99*	-14	0	29
Cc1nc(-c2cccs2)sc1C(=O)O	-3	8	0	40
CN(C(=O)c1cccnc1)c1nnc(-c2cnccn2)s1	-17	1	0	8
COc1ccc(/C=N/NC(=O)CCn2cnc(-c3ccccc3)c2-c2ccccc2)cc1	-6	5	0	13
Cc1occc1-c1nnc(SCC(=O)c2cc3ccccc3oc2=O)o1	98*	.	0	5
O=C1CCCC2=C1C(c1ccc(Br)cc1)c1c([nH]c(=S)[nH]c1=O)N2 (stereo unspecified)	83*	-12	0	18
Cc1ccc(S(=O)(=O)N2CCN(C(=O)C3CSC4(C)CCC(=O)N34)CC2)cc1C (stereo unspecified)	-1	-5	0	.
C/C(=N\NC(=O)c1c(C)nc2ccccn12)c1ccc(O)cc1O	-9	-12	13*	29
CCc1c(O)nc(SCC(=O)Nc2nc3ccccc3s2)n(-c2ccc(C)cc2)c1=O	98*	-13	1	21
CN(C)S(=O)(=O)c1ccc(C(=O)OCC2CCCO2)cc1 (stereo unspecified)	-1	-9	-2	-77*
Oc1ccc(N=Nc2ccccc2)cc1	99*	111	2	-2
CCCCOC(=O)Sc1nc2ccccc2o1	93*	-5	0	52
COc1ccc(CNC(=O)c2cccc(N(C)C)c2)cc1	83*	-13	-1	18
COc1ccccc1NC(=O)CSC1=NCCN1	98*	-9	.	.
CC(=O)NS(=O)(=O)c1ccc(NC(=O)[C@@H]2CCCN2S(=O)(=O)c2ccc(Cl)cc2)cc1	5	2	.	.
Cc1ccc(CNC(=O)CSc2nc3ccsc3c(=O)n2Cc2ccccn2)cc1	-6	3	0	10
COc1ccc(S(=O)(=O)NCc2cccnc2)cc1NC(=O)c1ccc(Cl)cc1	1	7	1	?
CS(=O)(=O)c1ccc(N)c(SSc2cc(S(C)(=O)=O)ccc2N)c1	99*	7	2	12
COc1ccc([C@H]2[C@H](C(=O)C(C)(C)C)N3N=Cc4ccccc4C3C23C(=O)OC(C)(C)OC3=O)cc1 (stereo partly specified)	95*	20	0	11
COc1cc(C(=O)Nc2ccc3c(c2)CCCN3C(=O)c2ccco2)c([N+](=O)[O-])cc1OC	-12	-9	-1	18
SMILES	ALR inh	SUMO Mot1 rescue	HIF act	AI-2 QS mod
Nc1cc(=O)[nH]c(SCC(=O)NNC(=O)Cc2ccccc2)n1	3	333*	0	11
Cc1ccc(-c2nc(CS(=O)(=O)CC(=O)NCc3cccc(F)c3)c(C)o2)cc1	-3	49	0	9
Cc1ccc(-n2nnnc2CNC(=O)c2ccc(Br)o2)cc1C	-3	-6	0	8
Cc1ccc(NC(=O)CSc2nc3ccccc3nc2N2CCCC2)cc1	-16	-9	2	6
COc1ccccc1NC(=O)CSc1nnc(-c2ccccn2)n1Cc1ccco1	97*	75	0	37
O=C(O)CCCCCNc1nc(=S)[nH]c2ccccc12	82*	3	0	37
